# In paper PMC7862700, “An all-to-all approach to the identification of sequence-specific readers for epigenetic DNA modifications on cytosine”:
# Tests used:
# Test in all cases: DAPPL (digital affinity profiling via proximity ligation, sequencing); 10 mM Tris-HCl pH 7.5, 50 mM NaCl, 1 mM DTT, 4% glycerol, room temperature, 30 min; GST-TFs on glutathione beads, 16-mer random dsDNA library, 0.1% formaldehyde crosslink after washing; high values mean tight binding
# FLI1 = target: T1, FLI1 (Homo sapiens, UniProt Q01543 1-452); details: protein: recombinant; tags: N-terminal GST; dsDNA, one strand shown
# T1 sequence: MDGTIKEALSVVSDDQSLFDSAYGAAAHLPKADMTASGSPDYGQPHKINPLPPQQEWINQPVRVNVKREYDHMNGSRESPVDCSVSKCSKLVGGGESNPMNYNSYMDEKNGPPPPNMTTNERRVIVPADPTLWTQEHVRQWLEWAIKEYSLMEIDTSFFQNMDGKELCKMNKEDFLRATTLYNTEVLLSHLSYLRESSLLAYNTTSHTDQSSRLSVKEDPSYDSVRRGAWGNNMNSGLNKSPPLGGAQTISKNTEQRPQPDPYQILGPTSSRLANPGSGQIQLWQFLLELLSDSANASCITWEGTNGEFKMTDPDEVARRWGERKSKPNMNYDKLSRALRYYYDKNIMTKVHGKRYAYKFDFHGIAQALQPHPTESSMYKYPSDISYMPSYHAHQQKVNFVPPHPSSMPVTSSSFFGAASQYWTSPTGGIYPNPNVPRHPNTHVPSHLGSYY
# Method in brief: (§1)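 A tag-only sample was pooled with DNA-barcoded human transcription factors that had been expressed in yeast as GST fusions and captured on glutathione beads. The pools were incubated for 30 min at room temperature with 200 nmole of a random double-stranded 16-mer DNA library in Tris/NaCl/DTT/glycerol buffer, then washed, crosslinked with 0.1% formaldehyde, proximity-ligated (BsaI/T4 ligase, 1 h, 37 °C), PCR-amplified and sequenced on an Illumina NextSeq500. Binding signal is each hexamer's read frequency for a factor divided by its frequency for the tag-only sample.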
# ELK1 = target: T2, ELK1 (Homo sapiens, UniProt P19419 1-428); details: protein: recombinant; tags: N-terminal GST; dsDNA, one strand shown
# T2 sequence: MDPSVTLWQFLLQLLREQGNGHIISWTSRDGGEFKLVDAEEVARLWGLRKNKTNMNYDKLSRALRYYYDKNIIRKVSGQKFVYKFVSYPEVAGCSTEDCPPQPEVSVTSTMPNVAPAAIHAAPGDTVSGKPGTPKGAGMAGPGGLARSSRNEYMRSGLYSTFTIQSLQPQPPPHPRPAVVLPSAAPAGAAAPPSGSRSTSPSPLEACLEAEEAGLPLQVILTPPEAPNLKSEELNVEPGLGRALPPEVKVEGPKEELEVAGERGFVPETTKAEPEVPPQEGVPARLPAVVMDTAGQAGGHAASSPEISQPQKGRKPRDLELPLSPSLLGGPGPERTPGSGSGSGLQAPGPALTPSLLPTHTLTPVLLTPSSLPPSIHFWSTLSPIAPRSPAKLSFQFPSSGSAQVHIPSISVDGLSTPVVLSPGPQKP
# Method in brief: as §1
# GABPA = target: T3, GABPA (Homo sapiens, UniProt Q06546 1-454); details: protein: recombinant; tags: N-terminal GST; dsDNA, one strand shown
# T3 sequence: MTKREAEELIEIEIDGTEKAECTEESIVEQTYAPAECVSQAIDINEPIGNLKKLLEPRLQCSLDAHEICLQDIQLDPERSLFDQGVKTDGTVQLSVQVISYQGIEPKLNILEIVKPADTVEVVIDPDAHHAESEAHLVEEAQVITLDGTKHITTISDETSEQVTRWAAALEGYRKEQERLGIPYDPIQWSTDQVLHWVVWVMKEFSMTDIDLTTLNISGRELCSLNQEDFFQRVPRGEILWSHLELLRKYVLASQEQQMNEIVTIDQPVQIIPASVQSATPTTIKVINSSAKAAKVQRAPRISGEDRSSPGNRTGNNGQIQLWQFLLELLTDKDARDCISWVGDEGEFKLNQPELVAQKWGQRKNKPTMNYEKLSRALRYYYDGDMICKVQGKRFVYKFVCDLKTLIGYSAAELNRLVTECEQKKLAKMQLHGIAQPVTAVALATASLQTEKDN
# Method in brief: as §1
# ERG = target: T4, ERG (Homo sapiens, UniProt P11308 1-479); details: protein: recombinant; tags: N-terminal GST; dsDNA, one strand shown
# T4 sequence: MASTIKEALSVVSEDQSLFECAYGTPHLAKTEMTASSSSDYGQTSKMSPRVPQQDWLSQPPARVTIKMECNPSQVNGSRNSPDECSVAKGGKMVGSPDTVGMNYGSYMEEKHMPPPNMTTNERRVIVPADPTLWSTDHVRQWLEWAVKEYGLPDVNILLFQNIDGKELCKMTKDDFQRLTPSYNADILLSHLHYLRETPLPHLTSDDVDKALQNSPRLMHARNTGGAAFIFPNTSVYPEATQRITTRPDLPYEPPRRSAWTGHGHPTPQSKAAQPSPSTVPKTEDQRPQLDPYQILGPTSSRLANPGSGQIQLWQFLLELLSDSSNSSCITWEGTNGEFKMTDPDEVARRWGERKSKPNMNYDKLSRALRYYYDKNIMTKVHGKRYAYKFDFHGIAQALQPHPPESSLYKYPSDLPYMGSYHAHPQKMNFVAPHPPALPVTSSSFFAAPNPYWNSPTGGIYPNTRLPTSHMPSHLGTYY
# Method in brief: as §1
# ELF1 = ELF1 (Homo sapiens, UniProt P32519 1-619); details: protein: recombinant; tags: N-terminal GST; dsDNA, one strand shown
# Method in brief: as §1
# EHF = target: T5, EHF (Homo sapiens, UniProt Q9NZC4 1-300); details: protein: recombinant; tags: N-terminal GST; dsDNA, one strand shown
# T5 sequence: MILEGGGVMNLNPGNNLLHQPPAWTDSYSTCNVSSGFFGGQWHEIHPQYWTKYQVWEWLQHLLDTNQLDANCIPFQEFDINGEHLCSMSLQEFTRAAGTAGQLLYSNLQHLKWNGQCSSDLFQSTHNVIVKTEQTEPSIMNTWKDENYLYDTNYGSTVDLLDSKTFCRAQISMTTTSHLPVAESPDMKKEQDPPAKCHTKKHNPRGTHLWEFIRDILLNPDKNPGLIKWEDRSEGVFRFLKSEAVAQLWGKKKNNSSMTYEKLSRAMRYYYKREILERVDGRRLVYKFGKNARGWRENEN
# Method in brief: as §1
# SPI1 = SPI1 (Homo sapiens, UniProt P17947 1-270); details: protein: recombinant; tags: N-terminal GST; dsDNA, one strand shown
# Method in brief: as §1
# SPIB = SPIB (Homo sapiens, UniProt Q01892 1-262); details: protein: recombinant; tags: N-terminal GST; dsDNA, one strand shown
# Method in brief: as §1
# ELK3 = target: T6, ELK3 (Homo sapiens, UniProt P41970 1-407); details: protein: recombinant; tags: N-terminal GST; dsDNA, one strand shown
# T6 sequence: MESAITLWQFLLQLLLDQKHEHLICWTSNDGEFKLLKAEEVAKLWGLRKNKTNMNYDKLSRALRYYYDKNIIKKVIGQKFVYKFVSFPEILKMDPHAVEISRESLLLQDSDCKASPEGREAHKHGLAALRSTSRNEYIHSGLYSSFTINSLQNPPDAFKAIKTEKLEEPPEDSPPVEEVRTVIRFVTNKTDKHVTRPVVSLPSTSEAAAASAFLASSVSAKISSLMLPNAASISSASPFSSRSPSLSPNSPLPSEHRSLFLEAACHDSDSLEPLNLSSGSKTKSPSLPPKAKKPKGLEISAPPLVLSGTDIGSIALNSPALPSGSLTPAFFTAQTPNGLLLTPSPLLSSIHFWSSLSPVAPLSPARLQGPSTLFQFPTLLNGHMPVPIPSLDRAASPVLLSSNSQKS
# Method in brief: as §1
# FEV = target: T7, FEV (Homo sapiens, UniProt Q99581 1-238); details: protein: recombinant; tags: N-terminal GST; dsDNA, one strand shown
# T7 sequence: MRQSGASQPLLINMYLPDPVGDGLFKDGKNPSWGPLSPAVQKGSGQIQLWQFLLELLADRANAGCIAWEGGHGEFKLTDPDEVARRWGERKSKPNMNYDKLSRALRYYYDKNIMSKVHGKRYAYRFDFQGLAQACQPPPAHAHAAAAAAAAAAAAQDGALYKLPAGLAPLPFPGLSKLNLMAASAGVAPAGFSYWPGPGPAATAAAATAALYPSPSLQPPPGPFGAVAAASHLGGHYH
# Method in brief: as §1
# ETV5 = ETV5 (Homo sapiens, UniProt P41161 1-510); details: protein: recombinant; tags: N-terminal GST; dsDNA, one strand shown
# Method in brief: as §1
# HSF1 = HSF1 (Homo sapiens, UniProt Q00613 1-529); details: protein: recombinant; tags: N-terminal GST; chain copies: 3; dsDNA, one strand shown
# Method in brief: as §1
# SPIC = target: T8, SPIC (Homo sapiens, UniProt Q8N5J4 1-248); details: protein: recombinant; tags: N-terminal GST; dsDNA, one strand shown
# T8 sequence: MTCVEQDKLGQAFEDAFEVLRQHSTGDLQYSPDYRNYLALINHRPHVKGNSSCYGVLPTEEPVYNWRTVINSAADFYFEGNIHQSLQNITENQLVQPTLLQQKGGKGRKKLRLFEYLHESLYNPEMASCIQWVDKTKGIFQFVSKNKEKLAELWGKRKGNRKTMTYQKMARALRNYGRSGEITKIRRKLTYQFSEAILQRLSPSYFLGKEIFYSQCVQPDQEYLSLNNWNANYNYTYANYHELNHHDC
# Method in brief: as §1
# ELF4 = ELF4 (Homo sapiens, UniProt Q99607 1-663); details: protein: recombinant; tags: N-terminal GST; dsDNA, one strand shown
# Method in brief: as §1
# ELK4 = target: T9, ELK4 (Homo sapiens, UniProt P28324-2 1-405); details: protein: recombinant; tags: N-terminal GST; dsDNA, one strand shown
# T9 sequence: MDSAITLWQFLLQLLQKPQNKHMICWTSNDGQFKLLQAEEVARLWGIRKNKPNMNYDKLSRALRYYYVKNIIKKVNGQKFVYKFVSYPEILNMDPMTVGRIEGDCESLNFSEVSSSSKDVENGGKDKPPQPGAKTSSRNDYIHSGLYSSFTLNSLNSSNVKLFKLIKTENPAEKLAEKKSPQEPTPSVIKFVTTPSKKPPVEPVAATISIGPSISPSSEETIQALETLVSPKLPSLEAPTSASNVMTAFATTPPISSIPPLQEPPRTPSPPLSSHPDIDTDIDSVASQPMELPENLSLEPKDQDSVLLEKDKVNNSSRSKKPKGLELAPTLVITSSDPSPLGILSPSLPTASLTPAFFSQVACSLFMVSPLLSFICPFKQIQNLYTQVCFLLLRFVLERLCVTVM
# Method in brief: as §1
# ETV2 = target: T10, ETV2 (Homo sapiens, UniProt O00321 1-342); details: protein: recombinant; tags: N-terminal GST; dsDNA, one strand shown
# T10 sequence: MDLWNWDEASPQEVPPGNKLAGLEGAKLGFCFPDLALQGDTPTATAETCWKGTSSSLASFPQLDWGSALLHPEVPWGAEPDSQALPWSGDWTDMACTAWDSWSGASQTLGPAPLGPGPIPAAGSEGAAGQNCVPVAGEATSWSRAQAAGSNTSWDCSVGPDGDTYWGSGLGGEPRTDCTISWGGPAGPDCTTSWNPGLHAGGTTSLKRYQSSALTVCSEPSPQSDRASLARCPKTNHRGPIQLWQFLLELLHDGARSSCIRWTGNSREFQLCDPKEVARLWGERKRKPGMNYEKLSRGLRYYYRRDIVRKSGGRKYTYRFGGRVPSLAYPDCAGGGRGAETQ
# Method in brief: as §1
# ELF3 = target: T11, ELF3 (Homo sapiens, UniProt P78545 1-371); details: protein: recombinant; tags: N-terminal GST; dsDNA, one strand shown
# T11 sequence: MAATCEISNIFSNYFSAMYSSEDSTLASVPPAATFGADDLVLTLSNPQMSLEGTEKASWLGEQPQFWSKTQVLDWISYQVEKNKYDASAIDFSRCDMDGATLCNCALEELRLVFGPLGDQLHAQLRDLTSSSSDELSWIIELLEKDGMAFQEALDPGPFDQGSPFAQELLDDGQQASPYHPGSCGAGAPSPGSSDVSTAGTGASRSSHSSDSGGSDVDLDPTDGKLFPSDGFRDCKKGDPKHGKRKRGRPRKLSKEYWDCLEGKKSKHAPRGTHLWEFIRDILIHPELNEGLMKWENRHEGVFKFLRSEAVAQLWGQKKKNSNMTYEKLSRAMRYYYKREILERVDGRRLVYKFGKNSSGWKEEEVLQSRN
# Method in brief: as §1
# CRX = CRX (Homo sapiens, UniProt O43186 1-299); details: protein: recombinant; tags: N-terminal GST; dsDNA, one strand shown
# Method in brief: as §1
# ETV1 = ETV1 (Homo sapiens, UniProt P50549 1-477); details: protein: recombinant; tags: N-terminal GST; dsDNA, one strand shown
# Method in brief: as §1
# SPIB, sequence (Q01892 whole entry): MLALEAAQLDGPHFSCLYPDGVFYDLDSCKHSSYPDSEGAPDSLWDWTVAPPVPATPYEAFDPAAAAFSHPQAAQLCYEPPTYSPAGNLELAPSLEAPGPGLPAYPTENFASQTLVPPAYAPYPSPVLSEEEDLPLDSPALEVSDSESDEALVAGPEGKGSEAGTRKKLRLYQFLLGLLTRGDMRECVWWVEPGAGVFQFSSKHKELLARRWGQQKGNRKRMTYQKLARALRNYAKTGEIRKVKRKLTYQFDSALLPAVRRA
# ETV1, sequence (P50549 whole entry): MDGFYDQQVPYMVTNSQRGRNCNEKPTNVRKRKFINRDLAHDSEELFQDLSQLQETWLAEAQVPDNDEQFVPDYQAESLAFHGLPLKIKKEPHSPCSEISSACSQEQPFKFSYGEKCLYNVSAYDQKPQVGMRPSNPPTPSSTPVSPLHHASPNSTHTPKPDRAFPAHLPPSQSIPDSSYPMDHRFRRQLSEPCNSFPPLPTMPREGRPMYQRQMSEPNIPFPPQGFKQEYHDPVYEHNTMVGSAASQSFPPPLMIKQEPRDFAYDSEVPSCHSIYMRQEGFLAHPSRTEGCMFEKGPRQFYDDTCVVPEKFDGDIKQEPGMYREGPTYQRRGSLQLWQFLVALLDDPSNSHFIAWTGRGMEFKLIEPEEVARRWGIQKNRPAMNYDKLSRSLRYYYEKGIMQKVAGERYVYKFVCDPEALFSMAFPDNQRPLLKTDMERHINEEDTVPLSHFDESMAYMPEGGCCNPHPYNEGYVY
# CRX, sequence (O43186 whole entry): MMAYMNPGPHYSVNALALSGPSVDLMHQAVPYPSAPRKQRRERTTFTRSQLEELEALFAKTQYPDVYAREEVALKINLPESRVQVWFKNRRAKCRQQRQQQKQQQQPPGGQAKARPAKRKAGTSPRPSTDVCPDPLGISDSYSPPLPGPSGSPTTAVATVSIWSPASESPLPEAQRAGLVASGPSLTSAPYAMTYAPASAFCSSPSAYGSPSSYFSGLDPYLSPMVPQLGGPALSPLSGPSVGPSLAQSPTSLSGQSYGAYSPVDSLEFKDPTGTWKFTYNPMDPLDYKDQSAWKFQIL
# HSF1, sequence (Q00613 whole entry): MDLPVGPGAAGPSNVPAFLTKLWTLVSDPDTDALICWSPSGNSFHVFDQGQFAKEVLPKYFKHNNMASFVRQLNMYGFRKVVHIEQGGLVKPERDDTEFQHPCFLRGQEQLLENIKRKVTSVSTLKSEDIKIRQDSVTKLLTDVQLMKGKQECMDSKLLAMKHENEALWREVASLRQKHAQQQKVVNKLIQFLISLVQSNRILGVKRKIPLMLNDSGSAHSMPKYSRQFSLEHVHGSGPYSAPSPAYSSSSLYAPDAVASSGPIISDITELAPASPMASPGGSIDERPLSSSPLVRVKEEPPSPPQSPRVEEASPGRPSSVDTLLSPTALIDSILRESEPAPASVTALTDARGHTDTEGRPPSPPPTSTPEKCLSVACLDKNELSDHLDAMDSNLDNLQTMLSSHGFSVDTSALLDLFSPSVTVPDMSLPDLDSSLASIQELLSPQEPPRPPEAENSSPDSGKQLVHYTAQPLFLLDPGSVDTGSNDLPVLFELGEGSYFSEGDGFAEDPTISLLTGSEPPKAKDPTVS
# ELF4, sequence (Q99607 whole entry): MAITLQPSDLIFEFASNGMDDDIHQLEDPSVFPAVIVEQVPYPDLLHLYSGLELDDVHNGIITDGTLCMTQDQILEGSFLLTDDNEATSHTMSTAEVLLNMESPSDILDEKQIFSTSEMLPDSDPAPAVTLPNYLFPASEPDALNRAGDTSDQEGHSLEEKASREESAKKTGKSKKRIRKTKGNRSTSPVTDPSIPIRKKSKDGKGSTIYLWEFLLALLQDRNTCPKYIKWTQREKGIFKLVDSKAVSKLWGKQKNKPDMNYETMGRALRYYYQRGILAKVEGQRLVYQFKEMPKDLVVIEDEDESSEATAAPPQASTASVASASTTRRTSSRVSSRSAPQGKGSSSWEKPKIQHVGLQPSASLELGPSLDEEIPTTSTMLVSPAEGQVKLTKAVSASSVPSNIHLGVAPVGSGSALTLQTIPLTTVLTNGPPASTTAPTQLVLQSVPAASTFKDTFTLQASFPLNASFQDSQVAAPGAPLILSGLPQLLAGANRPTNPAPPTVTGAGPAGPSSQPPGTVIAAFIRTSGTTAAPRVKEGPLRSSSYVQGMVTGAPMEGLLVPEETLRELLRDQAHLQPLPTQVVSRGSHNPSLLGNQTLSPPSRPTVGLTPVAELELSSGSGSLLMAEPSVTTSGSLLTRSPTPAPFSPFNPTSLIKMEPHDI
# ETV5, sequence (P41161 whole entry): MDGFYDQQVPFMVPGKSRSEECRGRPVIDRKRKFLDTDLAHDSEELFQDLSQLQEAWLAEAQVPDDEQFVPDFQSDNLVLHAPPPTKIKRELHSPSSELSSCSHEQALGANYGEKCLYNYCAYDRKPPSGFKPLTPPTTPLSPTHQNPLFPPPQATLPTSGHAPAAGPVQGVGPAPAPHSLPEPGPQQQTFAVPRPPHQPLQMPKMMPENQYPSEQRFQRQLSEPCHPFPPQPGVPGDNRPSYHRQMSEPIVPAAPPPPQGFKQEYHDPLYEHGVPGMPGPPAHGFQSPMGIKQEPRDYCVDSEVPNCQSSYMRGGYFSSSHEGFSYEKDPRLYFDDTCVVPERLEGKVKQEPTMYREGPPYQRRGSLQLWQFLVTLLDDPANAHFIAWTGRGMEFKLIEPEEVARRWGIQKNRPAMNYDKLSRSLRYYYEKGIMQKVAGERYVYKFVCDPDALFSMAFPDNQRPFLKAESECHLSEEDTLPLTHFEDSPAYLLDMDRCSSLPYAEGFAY
# ELF1, sequence (P32519 whole entry): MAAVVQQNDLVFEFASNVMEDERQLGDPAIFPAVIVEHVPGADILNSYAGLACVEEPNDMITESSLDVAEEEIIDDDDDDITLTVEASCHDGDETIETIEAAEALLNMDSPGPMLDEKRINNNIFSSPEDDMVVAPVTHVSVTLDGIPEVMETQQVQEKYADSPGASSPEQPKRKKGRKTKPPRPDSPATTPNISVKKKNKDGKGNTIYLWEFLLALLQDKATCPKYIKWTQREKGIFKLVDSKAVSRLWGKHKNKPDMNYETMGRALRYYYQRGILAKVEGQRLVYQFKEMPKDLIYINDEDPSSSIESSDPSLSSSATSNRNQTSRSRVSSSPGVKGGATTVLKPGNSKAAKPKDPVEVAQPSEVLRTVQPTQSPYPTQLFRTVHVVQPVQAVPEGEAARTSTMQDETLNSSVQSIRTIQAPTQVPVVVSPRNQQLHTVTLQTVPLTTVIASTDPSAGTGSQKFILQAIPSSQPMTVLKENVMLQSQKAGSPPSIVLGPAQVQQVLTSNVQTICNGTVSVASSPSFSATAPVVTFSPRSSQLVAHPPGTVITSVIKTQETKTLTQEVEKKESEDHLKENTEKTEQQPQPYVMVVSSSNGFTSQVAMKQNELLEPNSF
sequence,measurement,setting,value
TATGAC,binding signal,FLI1,"1.31 fold enrichment (6-mer frequency, TF over GST control)"
same,binding signal,ELK1,"1.34 fold enrichment (6-mer frequency, TF over GST control)"
same,binding signal,GABPA,"1.37 fold enrichment (6-mer frequency, TF over GST control)"
same,binding signal,ERG,"1.31 fold enrichment (6-mer frequency, TF over GST control)"
same,binding signal,ELF1,"1.34 fold enrichment (6-mer frequency, TF over GST control)"
same,binding signal,EHF,"1.23 fold enrichment (6-mer frequency, TF over GST control)"
same,binding signal,SPI1,"1.27 fold enrichment (6-mer frequency, TF over GST control)"
same,binding signal,SPIB,"1.4 fold enrichment (6-mer frequency, TF over GST control)"
same,binding signal,ELK3,"1.32 fold enrichment (6-mer frequency, TF over GST control)"
same,binding signal,FEV,"1.25 fold enrichment (6-mer frequency, TF over GST control)"
same,binding signal,ETV5,"1.33 fold enrichment (6-mer frequency, TF over GST control)"
same,binding signal,HSF1,"1.18 fold enrichment (6-mer frequency, TF over GST control)"
same,binding signal,SPIC,"1.28 fold enrichment (6-mer frequency, TF over GST control)"
same,binding signal,ELF4,"1.32 fold enrichment (6-mer frequency, TF over GST control)"
same,binding signal,ELK4,"1.45 fold enrichment (6-mer frequency, TF over GST control)"
same,binding signal,ETV2,"1.23 fold enrichment (6-mer frequency, TF over GST control)"
same,binding signal,ELF3,"1.45 fold enrichment (6-mer frequency, TF over GST control)"
same,binding signal,CRX,"1.23 fold enrichment (6-mer frequency, TF over GST control)"
same,binding signal,ETV1,"1.26 fold enrichment (6-mer frequency, TF over GST control)"
